Assay results taken from PubChem BioAssay.
The source made the active and inactive calls.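 How the source made its calls: active means thallium flux through the channel raised or lowered by more than 3 SD from vehicle-only wells, actives on both sides; inactive means the rest.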

Columns and labels:
Assay in all cases: BK channel mutant inhibitors and activators – cell-based, U2OS BacMam, thallium flux, beta subunits, selectivity assay, profiling panel (AID 1259406);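 further: initial slope of Thallos dye fluorescence rise after thallium is added; log ratio against the mean of 0.3% DMSO vehicle wells on the same plate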
F380Y = conditions: U2OS BacMam BK variants, at 30 µM
F380Y/beta1 = conditions: U2OS BacMam BK variants, at 30 µM
F380Y/beta2Delta = conditions: U2OS BacMam BK variants, at 30 µM
F380Y/beta4 = conditions: U2OS BacMam BK variants, at 30 µM
[1] = target: Calcium-activated potassium channel subunit alpha-1 (Homo sapiens) + Leucine-rich repeat-containing protein 26 (Homo sapiens) (UniProt Q12791+Q2I0M4); conditions: U2OS BacMam BK variants, F380Y/Slo1WT/gamma1, at 30 µM
R275C = conditions: U2OS BacMam BK variants, at 30 µM
R275C/beta1 = conditions: U2OS BacMam BK variants, at 30 µM
R275C/beta2Delta = conditions: U2OS BacMam BK variants, at 30 µM
R275C/beta4 = conditions: U2OS BacMam BK variants, at 30 µM
R275C/Slo1WT/beta2 = conditions: U2OS BacMam BK variants, at 30 µM

Sequence of Calcium-activated potassium channel subunit alpha-1 (Homo sapiens) + Leucine-rich repeat-containing protein 26 (Homo sapiens) (Q2I0M4 whole entry, looked up, one chain of several): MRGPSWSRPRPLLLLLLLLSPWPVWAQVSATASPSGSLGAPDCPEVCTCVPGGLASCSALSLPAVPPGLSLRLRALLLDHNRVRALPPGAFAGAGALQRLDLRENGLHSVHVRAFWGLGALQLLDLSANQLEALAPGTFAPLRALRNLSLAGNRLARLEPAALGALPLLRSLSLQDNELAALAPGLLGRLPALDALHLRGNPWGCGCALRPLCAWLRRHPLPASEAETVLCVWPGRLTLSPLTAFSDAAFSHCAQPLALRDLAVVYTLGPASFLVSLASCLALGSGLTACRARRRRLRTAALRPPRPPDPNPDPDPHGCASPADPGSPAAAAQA

SMILES	log fold change Tl+ flux (F380Y)	log fold change Tl+ flux (F380Y/beta1)	log fold change Tl+ flux (F380Y/beta2Delta)	log fold change Tl+ flux (F380Y/beta4)	log fold change Tl+ flux [1]	log fold change Tl+ flux (R275C)	log fold change Tl+ flux (R275C/beta1)	log fold change Tl+ flux (R275C/beta2Delta)	log fold change Tl+ flux (R275C/beta4)	log fold change Tl+ flux (R275C/Slo1WT/beta2)
O=C(O)c1nnn(-c2ccccc2Oc2ccc(Cl)cc2Cl)c1-c1ccccc1	0.0736 (inactive)	0.343 (active)	0.17 (active)	0.243 (active)	0.127 (active)	-0.021 (inactive)	0.297 (active)	0.113 (active)	0.287 (active)	0.0348 (inactive)
O=C(O)CCSc1ccc2ccccc2c1	-0.00784 (inactive)	0.0347 (inactive)	-0.0447 (inactive)	0.0271 (inactive)	-0.000304 (inactive)	0.0461 (inactive)	0.0425 (inactive)	-0.00975 (inactive)	-0.0121 (inactive)	0.000781 (inactive)
O=C1CCC(=O)N1c1ccc(S(=O)(=O)NCCCN2CCN(Cc3ccccc3)CC2)cc1	0.0288 (inactive)	0.0192 (inactive)	-0.00712 (inactive)	-0.0181 (inactive)	0.0299 (inactive)	-0.0386 (inactive)	0.0158 (inactive)	-0.00414 (inactive)	-0.00195 (inactive)	-0.018 (inactive)
N=C(N)Cc1c(Cl)cccc1Cl	0.017 (inactive)	0.00557 (inactive)	-0.000365 (inactive)	-0.0202 (inactive)	-0.0432 (inactive)	0.0228 (inactive)	0.0441 (inactive)	0.028 (inactive)	0.0274 (inactive)	0.00537 (inactive)
O=C1CSCC(=O)N1c1csc(C(F)(F)F)c1-c1ccccc1	-0.0223 (inactive)	0.0869 (active)	-0.00325 (inactive)	0.0035 (inactive)	0.0169 (inactive)	0.0132 (inactive)	0.122 (active)	0.0241 (inactive)	0.11 (active)	-0.00785 (inactive)
O=C(NC1CCSC1)c1ccccc1NS(=O)(=O)c1ccccc1 (stereo not given)	-0.000365 (inactive)	-0.00386 (inactive)	-0.00638 (inactive)	0.00736 (inactive)	-0.0334 (inactive)	-0.153 (active)	-0.151 (active)	-0.158 (active)	-0.0828 (active)	-0.0155 (inactive)
Cc1c(O)nc2ccccn2c1=O	0.0365 (inactive)	-0.00065 (inactive)	0.0329 (inactive)	0.00904 (inactive)	0.0423 (inactive)	-0.0111 (inactive)	0.0248 (inactive)	0.00886 (inactive)	0.0309 (inactive)	0.0209 (inactive)
COC(=O)Cc1cccc2c(=O)c3ccccc3oc12	0.00439 (inactive)	-0.00882 (inactive)	0.0497 (inactive)	0.0357 (inactive)	0.00575 (inactive)	0.0179 (inactive)	-0.0476 (inactive)	0.00558 (inactive)	0.00377 (inactive)	0.049 (inactive)
CC(=O)C(=CN(C)C)Sc1ccc(Cl)cc1	0.0299 (inactive)	-0.000152 (inactive)	0.00502 (inactive)	0.000556 (inactive)	0.0115 (inactive)	0.0269 (inactive)	0.0366 (inactive)	0.0244 (inactive)	0.0484 (inactive)	-0.0118 (inactive)
CCCCCCCCCCCCSC(=S)NCC1CCCO1 (stereo not given)	0.0353 (inactive)	0.0262 (inactive)	0.0128 (inactive)	0.0306 (inactive)	0.0128 (inactive)	-0.00711 (inactive)	-0.0124 (inactive)	0.0322 (inactive)	-0.00355 (inactive)	-0.00192 (inactive)
O=C(Cn1nnc(N2CCCC2)n1)NN=Cc1ccc(Cl)cc1	-0.0338 (inactive)	-0.0165 (inactive)	-0.0415 (inactive)	0.0509 (inactive)	-0.0411 (inactive)	0.0738 (inactive)	0.012 (inactive)	-0.0395 (inactive)	0.0185 (inactive)	-0.00152 (inactive)
Cc1nnc(-c2ccccn2)[nH]c1=O	-0.0188 (inactive)	-0.0365 (inactive)	-0.0191 (inactive)	-0.0613 (inactive)	0.0158 (inactive)	0.0139 (inactive)	-0.0558 (inactive)	0.00421 (inactive)	-0.00382 (inactive)	0.0227 (inactive)
Cn1c(Sc2cnc(=S)[nH]c2-c2ccc(Cl)cc2)nnc1C(F)(F)F	0.000803 (inactive)	0.0224 (inactive)	0.000625 (inactive)	-0.0336 (inactive)	0.0434 (inactive)	-0.0138 (inactive)	-0.00364 (inactive)	-0.0183 (inactive)	0.0272 (inactive)	0.0806 (inactive)
NC(=NC(=O)c1cccs1)c1cccs1	0.00622 (inactive)	0.0573 (inactive)	0.0445 (inactive)	0.0177 (inactive)	0.0217 (inactive)	0.0451 (inactive)	0.0586 (inactive)	0.0615 (inactive)	0.0555 (inactive)	0.0314 (inactive)
COc1ccc(CCN=Cc2ccccn2)cc1OC	-0.038 (inactive)	0.0306 (inactive)	0.00295 (inactive)	-0.00225 (inactive)	-0.032 (inactive)	-0.0485 (inactive)	-0.0399 (inactive)	-0.0772 (inactive)	-0.0204 (inactive)	-0.00322 (inactive)
Cc1cc(CNCC(O)C(F)(F)F)no1 (stereo not given)	-0.0368 (inactive)	0.043 (inactive)	-0.0229 (inactive)	0.06 (inactive)	0.018 (inactive)	0.0241 (inactive)	-0.0759 (inactive)	-0.018 (inactive)	0.0165 (inactive)	0.0726 (inactive)
Cc1noc(C)c1C(=O)Sc1nccc(C(F)(F)F)n1	-0.0193 (inactive)	0.00713 (inactive)	-0.00114 (inactive)	0.0508 (inactive)	-0.00072 (inactive)	0.00122 (inactive)	0.0433 (inactive)	-0.013 (inactive)	0.0297 (inactive)	-0.0512 (inactive)
Cc1onc(-c2ccccc2)c1N1C(=O)CCN(C(C)C)C1=O	-0.0312 (inactive)	-0.00917 (inactive)	-0.0373 (inactive)	-0.00603 (inactive)	-0.0319 (inactive)	-0.0915 (active)	0.0435 (inactive)	-0.0125 (inactive)	-0.0122 (inactive)	0.000512 (inactive)
Cc1cc(C)c(C(=O)O)c(CC(C)(C)C(=O)O)c1	0.000395 (inactive)	0.016 (inactive)	-0.00135 (inactive)	-0.0155 (inactive)	0.0359 (inactive)	0.0232 (inactive)	-0.00597 (inactive)	0.00899 (inactive)	-0.0125 (inactive)	0.0267 (inactive)
COC(OC)c1ccc(C#N)c(SC)n1	0.0176 (inactive)	-0.0051 (inactive)	0.00992 (inactive)	0.0407 (inactive)	-0.00294 (inactive)	-0.0258 (inactive)	-0.00195 (inactive)	0.0434 (inactive)	-0.0479 (inactive)	-0.0163 (inactive)
CCCCCCCCCCCCSC(=S)Nc1ccc(Br)c(C)c1	-0.0409 (inactive)	-0.00527 (inactive)	-0.0326 (inactive)	-0.000986 (inactive)	-0.031 (inactive)	0.0399 (inactive)	0.0206 (inactive)	-0.028 (inactive)	0.0416 (inactive)	0.0211 (inactive)
Cn1cnc([N+](=O)[O-])c1Sc1cccs1	0.0486 (inactive)	0.0187 (inactive)	0.0459 (inactive)	0.0453 (inactive)	0.029 (inactive)	0.00916 (inactive)	0.0118 (inactive)	0.0288 (inactive)	0.0285 (inactive)	0.0293 (inactive)
COC(=O)C(O)(c1ccc(NC(=O)c2ccc(Cl)c(Cl)c2)cc1)C(F)(F)F (stereo not given)	-0.0296 (inactive)	0.0948 (active)	-0.0715 (inactive)	0.112 (active)	0.0984 (inactive)	0.0903 (active)	0.216 (active)	0.0948 (active)	0.263 (active)	0.0206 (inactive)
COC(=O)C(C#N)=CN(C)C	0.0153 (inactive)	0.000638 (inactive)	0.00933 (inactive)	0.0217 (inactive)	-0.0293 (inactive)	0.0113 (inactive)	0.0127 (inactive)	0.0244 (inactive)	-0.00979 (inactive)	-0.0171 (inactive)
Cn1cnc2cccc(F)c2c1=N	-0.0259 (inactive)	0.000586 (inactive)	-0.0156 (inactive)	0.0474 (inactive)	0.038 (inactive)	0.0169 (inactive)	0.0241 (inactive)	-0.00275 (inactive)	0.00326 (inactive)	0.0172 (inactive)
O=S(=O)(Oc1ccc(F)cc1F)c1cccc(S(=O)(=O)Oc2ccc(F)cc2F)c1	-0.193 (active)	-0.0152 (inactive)	0.00173 (inactive)	-0.485 (active)	-0.264 (active)	-0.229 (active)	-0.209 (active)	-0.0138 (inactive)	-0.144 (active)	-0.0996 (inactive)
